Whole data set: some 9,900 sequences, median “r (bound/input frequency ratio)” near 0.7, cut for the highest 2% near 6.5. The list comes from a sample in which the highest values are over-represented; it also holds similar and randomly drawn sequences.
B1: ENSMUSG00000061578.598|Ksr2 (ssRNA)
RNA: GGGAGUUCUACAGUCCGACGAUCGCUUCGAUAUCCGCAUGCUAUAAAAUAUGAUUCAGGCAAAUUCAAUGCAACUCAAAAUUUCCACCAAUCCCAUAUUGUCCCUAGCAAUGACAAAAUUAUUUGCAAGACAGACCCUGUGACCUGUAGAGGCAAAAUAUAUGGUGGCUUGCCUGGCUGGCCUGUGAUAUAGUGGACUGUCUUAGUGAUCGGACUUCAGGGAGCAACCUAUAGGAAAUGCAAAGGCUUAGAGGGGACGGACAGCUCCCUGACCCUGGAUGGCCAGGAAUGGUGCUAGCUAGGGCUCUUGCGGUCGCACUAGUGUGGAAUUCUCGGGUGUCAAGG
B2: ENSMUSG00000031028.646|Tub (ssRNA)
RNA: GGGAGUUCUACAGUCCGACGAUCGCUUCGAUAUCCGCAUGCUACCCCACUGAGGUCCAGGUAGAGCAGAUGAGGCUGAAAUGUAGAGUGUUCUAUAGAGCAUCUCAGUAGCAUAGAAGGAGAAGCCCAGCUCCAACCUCCUGGACCCCAUACUGGUGACCAGCUUGGUGAGGACAGGCAAAAUUUCUCUAGCUGAGAGCACACUUAGCCAGUUUUCACGCCUAGAACAUAUAUGUCGAUUUGCACAUGAUUGUCUUUUCCUAUUUUGGAGUGGUCAGACAUUUUAUUUUUGUUCAAAAUUAUCCUCUUGCGGUCGCACUAGUGUGGAAUUCUCGGGUGUCAAGG
B3: ENSMUSG00000031028.671|Tub (ssRNA)
RNA: GGGAGUUCUACAGUCCGACGAUCGCUUCGAUAUCCGCAUGCUAGAGAGCACACUUAGCCAGUUUUCACGCCUAGAACAUAUAUGUCGAUUUGCACAUGAUUGUCUUUUCCUAUUUUGGAGUGGUCAGACAUUUUAUUUUUGUUCAAAAUUAUCUGGAGUUUUAGACAAACUUGCAAAACUGUGCUUUUAUUAAGUGACUUUUUGAAUAAACUUUUUGGUAUUCUGAAGCAAAUGUAUUUAUUUAUUGGUAUGUGCAAUGACAAACUUGGUAUUUUCCCAUAAUGACAUUAUGUAUGUUGUAGACUCUUGCGGUCGCACUAGUGUGGAAUUCUCGGGUGUCAAGG
B4: ENSMUSG00000029636.275|Wasf3|21:26 (ssRNA)
RNA: GGGAGUUCUACAGUCCGACGAUCGCUUCGAUAUCCGCAUGCUAUCCCUACGCCCUGCUUUGGCCACACACUGAGUGCUCUGUGCUGCGCCAUGGCCAUCCUGGAGCCUGCGCACACGUGGCCGCUGCUGUGACUCGCUGUCCUUGGUAAUUGGUGAGAGGCUUUUUCUUUCUUUCUCAGUUCUGCUUUUCCACACUGAGACCCACCAUGUUGACAUCAUCCUCGCGACGUUGACAUUUGAGCCUUUUGUUCUGUCUCCCAUGUGCCCUGUAGAACCCAGCACUCAUGUUUGGCAAAACUUUUUCUCUUGCGGUCGCACUAGUGUGGAAUUCUCGGGUGUCAAGG
B5: ENSMUSG00000061578.898|Ksr2 (ssRNA)
RNA: GGGAGUUCUACAGUCCGACGAUCGCUUCGAUAUCCGCAUGCUAGACACUACCCAAACCCUAGCACUCUCCCAGUGACUCUCCUAUGAGUACAUAUGCCAUCCUGCUUCCUUUGUGGCAAAACCCUGGGUCACCCAGAGACAGAUUUCCCAGAAUCCCUGGGCCACUUCUCAAUUCUACCCAUGACAGACAUGUCCCAUCCAUGAGCCCAGAUAGUCAAAGACUUCAGCACAAGGGUGUUUAGAGUAGGCAGUGUGGAAGUAUCAAUAAGGUUAUUGAGAUGAGGAUUUAGAAAGAUCCAUGUACUCUUGCGGUCGCACUAGUGUGGAAUUCUCGGGUGUCAAGG
B6: ENSMUSG00000042529.46|Kcnj12|142:149 (ssRNA)
RNA: GGGAGUUCUACAGUCCGACGAUCGCUUCGAUAUCCGCAUGCUAGGCCAAAAUGACUGGCUCACGGCCUCGGAGGCUGAUGUAUACCCAUGGGCAAGGAGGUGACUUCUUGGGGUAGGGUUGCUCAGGAGUUAGGGACUCUGCUGGAGGCCUUAGGUGCAGGUCCCAGCCCCGGUGGGAGGAGGCACACAUACUACACUUCAUUGGUUUUUAACUUGGGCAAGACUGUUUACAAACAAAAACAAACAAACAAACAAUCAAAAAAAAAACCCACCCCACAAAACACAAGAAAACAUUAACAGGUGCUCUUGCGGUCGCACUAGUGUGGAAUUCUCGGGUGUCAAGG
B7: ENSMUSG00000031028.261|Tub (ssRNA)
RNA: GGGAGUUCUACAGUCCGACGAUCGCUUCGAUAUCCGCAUGCUACCAGAGGGAAGCAAAGAGCAUUUAGACAUUGCUUUUUGCUUUGAAAUAGAUAUGUUUGGAAACGCUAAGUAGAAGUUUAAAAAGUAGAGUCAUGUAGAGUCAUGCUUUGAAUAUGUGGGUCAUGCUUUAGAUAUGAAGAGGCUAUGCAGGUAAGGAGGCUGGAUUGAUGUAAAUGGAAGUAGUACUUUAAGAAAGCUCUAGAUUUCCCAGGUUGGACACUCGACGAAAGGCACACCUGCUGCAGCAGGUUCUGACACACCCUCUUGCGGUCGCACUAGUGUGGAAUUCUCGGGUGUCAAGG
B8: ENSMUSG00000043670.150|Diras1|4:8;157:162;227:231 (ssRNA)
RNA: GGGAGUUCUACAGUCCGACGAUCGCUUCGAUAUCCGCAUGCUAGGACACACGAGUGGCUGCCUGGACACUGCCCACCUGGACACCAGCCUUCUGCUGAGAUAGAGACCUUGGCACAGUGGCACCUCGACAGCCACCCCGACUGGGGGUUUGGGGUGCUGAGGGUGGGGUGCCCAGCUGAGAGUCUAUCAGCAAAGUCCCACACACCGGUGAUAGGACUAGUGGCUGCUGCCCUAGGGCUCUGACAGAAUCUGAGCCUCUUUGCUGGUCAACACAACUCUGGAGACUGUCCCCCAUGUCUGCCCCUCUUGCGGUCGCACUAGUGUGGAAUUCUCGGGUGUCAAGG
B9: ENSMUSG00000034801.46|Sos2 (ssRNA)
RNA: GGGAGUUCUACAGUCCGACGAUCGCUUCGAUAUCCGCAUGCUACCACCCGCCACUGUAUAGACUGCCUCUGCUGGAAAAUGCAGAAACUCCUCAAUGACCUUGGCCAUAUGUAGUCAUUGACACUGGAAUAGUAUUUGUAAAGGUUUUUAAUUUAUUCAAAAAGACAUAGUAUUUUAGUACUUUUUACAGAAAUGCUACUGAUUAAAUAAGCUCUUAAGAAUUAGUAAACUUGUUGGAUGGCAGUGGCCCACAGCUGUAAUCCCAGCACCCUGGUUGCAGGGGCAGGUGGGCUUCAGGGUUUGCUCUUGCGGUCGCACUAGUGUGGAAUUCUCGGGUGUCAAGG
B10: ENSMUSG00000043670.73|Diras1 (ssRNA)
RNA: GGGAGUUCUACAGUCCGACGAUCGCUUCGAUAUCCGCAUGCUAACACACUGGAGGUUUGAUCCCUGUGGAUCUGAAAACAGGGACCUGGCUAAGGAACUGCUCAUCCCAGUCAGGCCCAGAGAGGUUACCUUGCCUCUCCAUCUCUGUCCCUGUGUGCCCAGCCAUGCCCACUGUCCCUGUCCCUCACAUUCUAUCACUGUGACCUCUGGGGAGUGCCCAUUGACCUCAUCUUCCUUCACUAAUAUCUUAUUUCUUUCACCUGAUCCUGUCCUUUCCCCGUGACCUCUGACCUGUGGCCUUCCCUCUUGCGGUCGCACUAGUGUGGAAUUCUCGGGUGUCAAGG
B11: ENSMUSG00000004113.197|Cacna1b|112:116 (ssRNA)
RNA: GGGAGUUCUACAGUCCGACGAUCGCUUCGAUAUCCGCAUGCUACCUCUGCUCAACCAAGUGCCUGAUCUCUGGCUCUGAGCAUCGUGGAUGAGGUACGGCCUCAGGAAGCAUCGGGUGGAUUGGGUGGGAGCUGCUCAGAGCAGCACGGGGGCUACACACUUAGGGACAUUGACAGUGUCCAUCAGCAUGUCAGAGAAGCAGCUGUAGUGCCCGUGUUUCUCCCUGAGUCAUGGGUUCUGAAGAAGCCAGAGCGGCACAAUGCGUGCUUGCAUGAGGCACUUUCAGCCUUUUUAAAUCUGACUCUCUUGCGGUCGCACUAGUGUGGAAUUCUCGGGUGUCAAGG
B12: ENSMUSG00000090935.575|Synj2bp (ssRNA)
RNA: GGGAGUUCUACAGUCCGACGAUCGCUUCGAUAUCCGCAUGCUAAUUCAAAUUUUAUGUUUCUUAUAGACUGACUCAAAUAUUCCUACCACCUUAAAAUUAUAUAUGAUGCACCUACCACAUAAAUUAUAAUGUUUAAUGUUUUGAAAAUGGAUUAUAGGUAUUUUUAAGUUUUCAUAAAGUAUUUCUUAUAUUUGUCAUUGUGAAUUAUAUGUAAUUCUAAUAGACACUGUUUGCUUCAGUUGUUUUUGUUUCCUUUUCCUACAGUUUUCUGUGUGGGUGAUUUCAUUUAAUUAAUUGGACAGCUCUUGCGGUCGCACUAGUGUGGAAUUCUCGGGUGUCAAGG
B13: ENSMUSG00000028439.177|Fam219a (ssRNA)
RNA: GGGAGUUCUACAGUCCGACGAUCGCUUCGAUAUCCGCAUGCUAUAUGCACAUGUGUGUGCAUGUGUGUGUGCCUGUGUGUGUGCGUGUGCGUGUGUGUAUGUGUGUGCGUGUGUGUGUGUGUGUGUUGUACCCGAGUGUGUGUUGAGCCUAUCUGUCCAGGGAACCAGAUUGGUGUCCGAGAUGAGGAAAUGGCUGUGGCCUGGGAAAUCAGUGAGAGGCCGCUUGGGAAUGAGAAUGCAGUGGACUGAAAGCACAGCCUGGCCAUCUGGAACCUGGGUUCUGGUCCCAGCCUCGGCAUUCUCCUCUUGCGGUCGCACUAGUGUGGAAUUCUCGGGUGUCAAGG
B14: ENSMUSG00000028439.180|Fam219a (ssRNA)
RNA: GGGAGUUCUACAGUCCGACGAUCGCUUCGAUAUCCGCAUGCUAUGUGUGUGUGCCUGUGUGUGUGCGUGUGCGUGUGUGUAUGUGUGUGCGUGUGUGUGUGUGUGUGUUGUACCCGAGUGUGUGUUGAGCCUAUCUGUCCAGGGAACCAGAUUGGUGUCCGAGAUGAGGAAAUGGCUGUGGCCUGGGAAAUCAGUGAGAGGCCGCUUGGGAAUGAGAAUGCAGUGGACUGAAAGCACAGCCUGGCCAUCUGGAACCUGGGUUCUGGUCCCAGCCUCGGCAUUCUCCCUGAGCUCCUAAGCAAUCUCUUGCGGUCGCACUAGUGUGGAAUUCUCGGGUGUCAAGG
B15: ENSMUSG00000028439.179|Fam219a (ssRNA)
RNA: GGGAGUUCUACAGUCCGACGAUCGCUUCGAUAUCCGCAUGCUAUGUGCAUGUGUGUGUGCCUGUGUGUGUGCGUGUGCGUGUGUGUAUGUGUGUGCGUGUGUGUGUGUGUGUGUUGUACCCGAGUGUGUGUUGAGCCUAUCUGUCCAGGGAACCAGAUUGGUGUCCGAGAUGAGGAAAUGGCUGUGGCCUGGGAAAUCAGUGAGAGGCCGCUUGGGAAUGAGAAUGCAGUGGACUGAAAGCACAGCCUGGCCAUCUGGAACCUGGGUUCUGGUCCCAGCCUCGGCAUUCUCCCUGAGCUCCUACUCUUGCGGUCGCACUAGUGUGGAAUUCUCGGGUGUCAAGG
B16: ENSMUSG00000028439.178|Fam219a (ssRNA)
RNA: GGGAGUUCUACAGUCCGACGAUCGCUUCGAUAUCCGCAUGCUACAUGUGUGUGCAUGUGUGUGUGCCUGUGUGUGUGCGUGUGCGUGUGUGUAUGUGUGUGCGUGUGUGUGUGUGUGUGUUGUACCCGAGUGUGUGUUGAGCCUAUCUGUCCAGGGAACCAGAUUGGUGUCCGAGAUGAGGAAAUGGCUGUGGCCUGGGAAAUCAGUGAGAGGCCGCUUGGGAAUGAGAAUGCAGUGGACUGAAAGCACAGCCUGGCCAUCUGGAACCUGGGUUCUGGUCCCAGCCUCGGCAUUCUCCCUGAGCUCUUGCGGUCGCACUAGUGUGGAAUUCUCGGGUGUCAAGG

molecular target: TDP-43 (Homo sapiens, UniProt Q13148 1-414); experiment: RNA Bind-n-Seq with designed 260-mer pool; 25 mM Tris-HCl, 150 mM KCl, 3 mM MgCl2, BSA (printed 500 mg/mL), 20 units/mL SUPERase IN; pH not stated; 500 nM RNA pool, 1 h, 4 C; TDP-43 5, 50, 500 nM; high values mean tight binding; conditions: protein: recombinant; tags: SBP (GST cleaved off with PreScission; pGEX-GST-SBP)
Sequence (Q13148 whole entry): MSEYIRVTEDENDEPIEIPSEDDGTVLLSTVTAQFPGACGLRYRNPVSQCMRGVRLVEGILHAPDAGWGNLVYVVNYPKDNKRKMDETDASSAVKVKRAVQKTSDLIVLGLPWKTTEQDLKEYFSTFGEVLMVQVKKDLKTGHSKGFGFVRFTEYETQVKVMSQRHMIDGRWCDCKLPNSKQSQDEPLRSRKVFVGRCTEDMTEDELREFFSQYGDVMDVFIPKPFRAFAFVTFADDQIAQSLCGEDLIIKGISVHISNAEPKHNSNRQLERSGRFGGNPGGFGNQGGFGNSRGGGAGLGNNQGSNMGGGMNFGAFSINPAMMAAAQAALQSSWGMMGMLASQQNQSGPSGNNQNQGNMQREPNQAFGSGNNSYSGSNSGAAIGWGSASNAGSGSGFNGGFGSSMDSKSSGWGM
How it was run: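 The incubation lasted 1 h at 4 °C and used 500 nM of an in vitro-transcribed 260-nt 3′ UTR oligo pool with recombinant SBP-tagged TDP-43 at 5, 50 or 500 nM immobilized on streptavidin beads. It took place in 25 mM Tris-HCl, 150 mM KCl, 3 mM MgCl2, BSA and SUPERase IN. Bound RNA was washed, eluted with biotin, converted to cDNA, PCR-amplified and sequenced to give R, each oligo's normalized abundance in the bound sample divided by that in input. Two independent protein batches provided the duplicates.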

| Binder | binding signal |
| --- | --- |
| B1 | 0.515 R (bound/input frequency ratio) |
| B2 | 0.442 R (bound/input frequency ratio) |
| B3 | 0.247 R (bound/input frequency ratio) |
| B4 | 1.01 R (bound/input frequency ratio) |
| B5 | 0.362 R (bound/input frequency ratio) |
| B6 | 0.514 R (bound/input frequency ratio) |
| B7 | 2.37 R (bound/input frequency ratio) |
| B8 | 1 R (bound/input frequency ratio) |
| B9 | 0.116 R (bound/input frequency ratio) |
| B10 | 2.54 R (bound/input frequency ratio) |
| B11 | 0.691 R (bound/input frequency ratio) |
| B12 | 0.0736 R (bound/input frequency ratio) |
| B13 | 8.05 R (bound/input frequency ratio) |
| B14 | 5.95 R (bound/input frequency ratio) |
| B15 | 7.2 R (bound/input frequency ratio) |
| B16 | 9.43 R (bound/input frequency ratio) |

— paper PMC12864922, “TDP-43 directly inhibits mRNA accumulation in neurites through modulation of mRNA stability”
